Values joined by “and” are separate entries in the source; they are usually repeats but may differ in a detail not shown here. Equal values may be shown once. Results filed as inconclusive are left out. Active and inactive are the calls of the source. Unless noted, calls follow the shape of the dose curve; as a rule, active = well fitted curve in the direction sought with a large enough effect; inconclusive = small, poorly fitted or top-dose-only effect, or another doubt; inactive = no such curve, though single readings can be large; an effect the other way counts as inactive or inconclusive.
Legend:
[1] = molecular target: Phospholipid hydroperoxide glutathione peroxidase GPX4 (Homo sapiens) (UniProt P36969); experiment: Primary qHTS Assay for Inhibitors of Recombinant Selenoprotein Glutathione Peroxidase 4 (GPX4) (AID 1845192); also: nearly all actives have a fitted effect of over 65% in size; also: potency is read from the fitted curve at half-maximal effect
Summary of the method: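 GR-coupled readout: 100 nM GR, 1 mM GSH, 0.5 mM NADPH; NADPH fluorescence (ex 340/em 450 nm) read at t=0 and after 15 min RT. GPX4 200 nM, preincubated 30 min with compound; substrate 0.5 mM CHP.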

[2] = molecular target: Luciferin 4-monooxygenase (Photinus pyralis) (UniProt P08659); experiment: Biochemical firefly luciferase enzyme assay for NPC (AID 624030);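 also: purified P. pyralis luciferase at 10 nM with luciferin and ATP substrate; 0% = DMSO and -100% = full luciferase inhibition by PTC124 control; nearly all actives have a fitted effect of over 70% in size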
Summary of the method: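 Counter-screen for direct inhibition of the luciferase enzyme by approved-drug library compounds, run at 10 nM enzyme in 50 mM Tris acetate (final). Luminescence was read within 5 min of enzyme-buffer addition and normalized to PTC124 versus DMSO (0%).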

[3] = Cell Viability - LYMP2-018 (AID 985);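 also: compound exposure lasted 24 hr at 37 °C; plate controls were DMSO only for no effect and tetraoctylammonium bromide at 92 µM for full effect; nearly all actives have a fitted effect of over 50% in size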
Summary of the method: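 Human lymphoblastoid cells (2500/well) were pre-incubated 5 hr at 37 C, then exposed to compounds for 24 hr at 37 C in complete medium. Viability was read as intracellular ATP by CellTiter-Glo luminescence; AC50 values came from Hill-equation fits.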

[4] = molecular target: Estrogen receptor (Homo sapiens) (UniProt P03372); experiment: qHTS assay for small molecule agonists of estrogen receptor alpha signaling (AID 588514; calls by dose curve;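 also: 0% = vehicle only and 100% = reference agonist; nearly all actives have a fitted effect of over 70% in size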)
Summary of the method: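 ER-alpha-UAS-bla GripTite HEK 293 cells in medium with 2% charcoal/dextran-treated FBS were treated with compound titrations at 37 C for 18 hrs; beta-lactamase reporter read by CCF4 fluorescence after 2 hrs at RT.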

[5] = molecular target: Bile acid receptor (Homo sapiens) (UniProt Q96RI1); experiment: qHTS assay for small molecule antagonists of farnesoid X receptor signaling (AID 588526; calls by dose curve; also: % is scaled to controls: 0 for no effect and ±100 for the full control effect)
Summary of the method: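 Concentration-response titrations were fitted to the Hill equation for half-maximal inhibition and maximal response, with data normalised to 50 uM chenodeoxycholic acid and DMSO control wells. Cells: FXR-UAS-bla HEK293T, dialyzed FBS.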

[6] = molecular target: Glucocorticoid receptor (Homo sapiens) (UniProt P04150); experiment: qHTS assay for small molecule antagonists of glucocorticoid receptor signaling (AID 588533; active = well fitted inhibition curve with a large enough effect in the signal ratio, with a control signal flat, not every such curve was filed as active; the % refers to the signal ratio;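 also: cells stimulated with 2 nM dexamethasone as agonist; % is scaled to controls: 0 for no effect and ±100 for the full control effect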)
Summary of the method: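 Antagonist-mode qHTS: compound titrations added to GRE-bla HeLa cells, then dexamethasone 2 nM final; 18 h, 37 C. CCF4 FRET fluorescence normalized to dexamethasone and DMSO; IC50 from Hill fit.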

[7] = qHTS assay for small molecule antagonists of peroxisome proliferator-activated receptor delta signaling (AID 588535; active = well fitted inhibition curve with a large enough effect in the signal ratio, with a control signal flat, not every such curve was filed as active; the % refers to the signal ratio;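 as to max response: cells co-treated with a PPAR-delta agonist as stimulator during compound exposure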); details: HEK293T PPARd-UAS-bla, beta-lactamase FRET ratio, 18 h; 460 nm channel
Summary of the method: (§1)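 GeneBLAzer PPAR-delta-UAS-bla HEK293T cells in medium with 2% charcoal/dextran FBS were preincubated 5 hrs at 37 C, then given compounds, incubated 18 hrs at 37 C, and read by CCF4 beta-lactamase fluorescence; IC50 from Hill fits.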

[8] = molecular target: Peroxisome proliferator-activated receptor delta (Homo sapiens) (UniProt Q03181); experiment: as above
Summary of the method: as §1

[9] = molecular target: Peroxisome proliferator-activated receptor gamma (Homo sapiens) (UniProt P37231); experiment: qHTS assay for small molecule antagonists of peroxisome proliferator-activated receptor gamma signaling (AID 588537; active = well fitted inhibition curve with a large enough effect in the signal ratio, with a control signal flat, not every such curve was filed as active; the % refers to the signal ratio;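 also: reporter cells co-stimulated with 50 nM rosiglitazone agonist during compound treatment; % of control where 0% means no effect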)
Summary of the method: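 PPAR-gamma-UAS-bla HEK293 cells (3000/well, 1% charcoal/dextran-stripped FBS) were preincubated 6-6.5 h at 37 C, given titrated compounds, then stimulated with 50 nM rosiglitazone for 16 h. Beta-lactamase activity was read with CCF4 dye; IC50 came from Hill fits.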

[10] = molecular target: Vitamin D3 receptor (Homo sapiens) (UniProt P11473); experiment: qHTS assay for small molecule antagonists of vitamin D receptor signaling (AID 588541; calls by dose curve;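 also: receptor activated by calcitriol during compound treatment; % is scaled to controls: 0 for no effect and ±100 for the full control effect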)
Summary of the method: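 VDR-UAS-bla HEK293T cells (2000/well, 2% charcoal-stripped FBS) were treated with titrated compounds plus 1-alpha,25-dihydroxyvitamin D3 (50 nM or 3 nM final) for 16 h at 37 C. CCF4 beta-lactamase fluorescence was read; Hill fits gave IC50.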

[11] = qHTS assay for small molecule agonists of the antioxidant response element (ARE) signaling pathway (AID 651741; active = well fitted activation curve with a large enough effect in the signal ratio; the % refers to the signal ratio; also: % of control where 0% means no effect)
Summary of the method: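 ARE-bla HepG2 cells (beta-lactamase reporter under ARE control) were plated at 2,000 cells/well, preincubated 5 h at 37 C/5% CO2, then treated with DMSO-dissolved compounds for 16 h at 37 C; LiveBLAzer B/G FRET substrate added, fluorescence read after 2 h at room temperature.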

[12] = qHTS assay to identify small molecules that stimulate interleukin-8 (IL-8) secretion (AID 651758; active = well fitted activation curve with a large enough effect in the signal ratio; the % refers to the signal ratio; also: 0% is about no effect)
Summary of the method: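 THP-1, 2000 cells/well; cpd 16 h, 37 C; add cryptate + XL665 anti-IL-8 Abs; RT 1-3 h; TR-FRET read.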

[13] = molecular target: Nuclear receptor ROR-gamma (Homo sapiens) (UniProt P51449); experiment: qHTS assay for small molecule antagonists of the retinoid-related orphan receptor gamma (ROR-gamma) signaling pathway (AID 651802); also: % is scaled to controls: 0 for no effect and ±100 for the full control effect; nearly all actives have a fitted effect of over 60% in size
Summary of the method: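 CHO cells carrying TET-inducible ROR-gamma and an ROR response element–luciferase reporter were exposed to compound, then induced with doxycycline. After 16hr at 37C, luminescence was read; lower signal indicates antagonism.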

[14] = Cell Viability - N2a (AID 540); details: N2a mouse neuroblastoma cell viability; activity change, negative = cytotoxicity: at 92.2 µM (top of the series);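 also: plate controls were DMSO alone for no effect and tamoxifen control for full effect; nearly all actives have a fitted effect of over 45% in size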
Summary of the method: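 Mouse neuroblastoma N2a cells (1500/well) were preincubated 5 hr at 37 °C, then exposed to compounds for 40 hr at 37 °C in complete medium. Viability was read as intracellular ATP by CellTiter-Glo luminescence; AC50 from Hill fits.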

[15] = Cellular Toxicity (caspase-3) HUV-EC-C (AID 656);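 also: 0% = DMSO basal and 100% = 100 µM tamoxifen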
Summary of the method: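 Read-out: luminescence proportional to caspase 3/7 activity, measured 20 min after adding Caspase-Glo 3/7 reagent. Cells (HUV-EC-C) had received compound for 16 hr at 37°C. Increases relative to DMSO and 100 uM tamoxifen gave concentration-response AC50 values.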

[16] = qHTS assay for cell viability of the p53RE-bla HCT-116 cell line (AID 743292); also: % is scaled to controls: 0 for no effect and ±100 for the full control effect; nearly all actives have a fitted effect of over 55% in size
Summary of the method: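 Intracellular ATP of p53RE-bla HCT-116 cells measured by luciferase luminescence following 16 h compound incubation at 37 C; DMSO-only wells served as vehicle controls.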

[17] = Cellular Toxicity (caspase-3) HepG2 (AID 654);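 also: cells exposed to compound for 16 hours before reading; 0% = DMSO alone and 100% = caspase signal from 100 µM tamoxifen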
Summary of the method: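 HepG2 cells (1500/well) in complete medium were treated with compounds for 16 hr at 37 °C. Caspase-3/7 activity was then read as luminescence from peptide-aminoluciferin cleavage. AC50 came from Hill fits, normalized to DMSO and 100 uM tamoxifen.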

[18] = Cell Viability - LYMP2-016 (AID 984); also: % is scaled to controls: 0 for no effect and ±100 for the full control effect; nearly all actives have a fitted effect of over 55% in size
Summary of the method: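 Acute toxicity in a Coriell human lymphoblastoid line is scored as loss of intracellular ATP over 24 h of treatment in complete medium. CellTiter-Glo signal is fitted across concentrations with the Hill equation to give AC50.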

[19] = qHTS profiling for inhibitors of Plasmodium falciparum proliferation (AID 504749);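 also: 0% = DMSO vehicle and full inhibition = artemisinin control; nearly all actives have a fitted effect of over 60% in size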; details: P. falciparum in erythrocytes, SYBR Green DNA, 72 h, at 28.7 µM (top of the series)
Summary of the method: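 P. falciparum-infected erythrocytes (0.3% parasitemia, 2.5% hematocrit final) were exposed to compounds for 72 h at 37 C in 5% CO2, then lysed with SYBR Green buffer overnight at room temperature; parasite DNA fluorescence was normalized to artemisinin and DMSO controls.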

Chain of Nuclear receptor ROR-gamma (Homo sapiens) (P51449 whole entry, looked up): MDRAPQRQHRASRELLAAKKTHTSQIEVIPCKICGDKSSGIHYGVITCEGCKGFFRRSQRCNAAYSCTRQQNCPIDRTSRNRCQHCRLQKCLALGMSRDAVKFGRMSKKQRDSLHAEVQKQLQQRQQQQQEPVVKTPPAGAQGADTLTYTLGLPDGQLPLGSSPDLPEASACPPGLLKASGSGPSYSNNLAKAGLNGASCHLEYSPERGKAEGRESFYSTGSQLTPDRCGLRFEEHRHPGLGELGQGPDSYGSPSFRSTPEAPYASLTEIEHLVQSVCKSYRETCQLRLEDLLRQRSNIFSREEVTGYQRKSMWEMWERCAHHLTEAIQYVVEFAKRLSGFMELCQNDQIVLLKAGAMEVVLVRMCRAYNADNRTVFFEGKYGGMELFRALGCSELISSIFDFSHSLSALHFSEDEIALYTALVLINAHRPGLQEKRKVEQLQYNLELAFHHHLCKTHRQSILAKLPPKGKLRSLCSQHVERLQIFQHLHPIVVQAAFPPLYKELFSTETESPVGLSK
Chain of Vitamin D3 receptor (Homo sapiens) (P11473 whole entry, looked up): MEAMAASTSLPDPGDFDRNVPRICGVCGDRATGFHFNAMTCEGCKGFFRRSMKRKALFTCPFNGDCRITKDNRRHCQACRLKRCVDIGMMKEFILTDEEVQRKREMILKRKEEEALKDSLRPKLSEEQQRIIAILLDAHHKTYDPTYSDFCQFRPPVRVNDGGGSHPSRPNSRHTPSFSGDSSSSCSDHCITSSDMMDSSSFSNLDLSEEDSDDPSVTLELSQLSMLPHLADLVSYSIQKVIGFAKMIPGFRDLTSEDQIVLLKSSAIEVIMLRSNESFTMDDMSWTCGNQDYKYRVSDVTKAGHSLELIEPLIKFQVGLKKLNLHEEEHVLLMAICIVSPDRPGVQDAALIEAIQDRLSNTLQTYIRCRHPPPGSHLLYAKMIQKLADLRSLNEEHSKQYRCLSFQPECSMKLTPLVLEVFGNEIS
Chain of Peroxisome proliferator-activated receptor gamma (Homo sapiens) (P37231 whole entry, looked up): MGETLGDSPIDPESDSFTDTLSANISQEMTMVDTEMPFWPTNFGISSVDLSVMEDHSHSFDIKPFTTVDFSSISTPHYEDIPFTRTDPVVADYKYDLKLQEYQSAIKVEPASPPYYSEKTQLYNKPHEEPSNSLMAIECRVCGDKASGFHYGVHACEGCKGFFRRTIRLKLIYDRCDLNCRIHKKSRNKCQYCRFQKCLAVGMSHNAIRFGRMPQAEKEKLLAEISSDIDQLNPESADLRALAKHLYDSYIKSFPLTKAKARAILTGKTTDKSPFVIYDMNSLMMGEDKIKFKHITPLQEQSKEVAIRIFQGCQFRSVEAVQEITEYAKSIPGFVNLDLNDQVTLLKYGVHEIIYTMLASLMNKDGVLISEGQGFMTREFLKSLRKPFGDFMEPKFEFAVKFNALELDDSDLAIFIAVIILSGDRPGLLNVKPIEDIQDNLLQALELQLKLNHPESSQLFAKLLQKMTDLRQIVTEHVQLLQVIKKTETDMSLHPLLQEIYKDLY
Chain of Estrogen receptor (Homo sapiens) (P03372 whole entry, looked up): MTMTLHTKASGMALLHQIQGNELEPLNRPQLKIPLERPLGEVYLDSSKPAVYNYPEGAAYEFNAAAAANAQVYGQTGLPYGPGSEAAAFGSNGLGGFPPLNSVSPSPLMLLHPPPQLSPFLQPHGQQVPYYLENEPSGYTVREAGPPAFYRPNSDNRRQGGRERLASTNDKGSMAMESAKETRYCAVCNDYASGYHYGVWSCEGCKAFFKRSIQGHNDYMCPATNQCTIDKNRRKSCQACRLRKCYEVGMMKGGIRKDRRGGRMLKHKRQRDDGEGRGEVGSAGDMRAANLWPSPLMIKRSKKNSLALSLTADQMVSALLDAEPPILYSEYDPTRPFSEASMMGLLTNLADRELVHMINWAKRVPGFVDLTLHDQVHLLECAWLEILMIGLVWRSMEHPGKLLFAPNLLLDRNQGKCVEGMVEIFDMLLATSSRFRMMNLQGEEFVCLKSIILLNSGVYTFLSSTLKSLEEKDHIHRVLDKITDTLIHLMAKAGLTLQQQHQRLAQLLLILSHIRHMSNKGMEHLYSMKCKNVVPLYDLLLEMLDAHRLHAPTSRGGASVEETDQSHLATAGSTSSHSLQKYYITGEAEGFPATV
Chain of Bile acid receptor (Homo sapiens) (Q96RI1 whole entry, looked up): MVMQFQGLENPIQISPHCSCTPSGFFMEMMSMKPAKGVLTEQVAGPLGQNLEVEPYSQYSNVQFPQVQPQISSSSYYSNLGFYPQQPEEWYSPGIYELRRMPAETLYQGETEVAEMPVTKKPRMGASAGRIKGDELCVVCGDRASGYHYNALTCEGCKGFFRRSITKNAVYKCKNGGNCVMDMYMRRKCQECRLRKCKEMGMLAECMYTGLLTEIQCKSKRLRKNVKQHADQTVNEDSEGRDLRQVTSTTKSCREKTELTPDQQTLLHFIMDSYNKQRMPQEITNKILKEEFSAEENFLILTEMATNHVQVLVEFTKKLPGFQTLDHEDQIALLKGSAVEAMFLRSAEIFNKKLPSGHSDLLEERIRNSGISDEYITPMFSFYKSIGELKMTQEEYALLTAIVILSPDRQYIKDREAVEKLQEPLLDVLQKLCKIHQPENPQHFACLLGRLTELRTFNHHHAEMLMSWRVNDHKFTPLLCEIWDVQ
Chain of Peroxisome proliferator-activated receptor delta (Homo sapiens) (Q03181 whole entry, looked up): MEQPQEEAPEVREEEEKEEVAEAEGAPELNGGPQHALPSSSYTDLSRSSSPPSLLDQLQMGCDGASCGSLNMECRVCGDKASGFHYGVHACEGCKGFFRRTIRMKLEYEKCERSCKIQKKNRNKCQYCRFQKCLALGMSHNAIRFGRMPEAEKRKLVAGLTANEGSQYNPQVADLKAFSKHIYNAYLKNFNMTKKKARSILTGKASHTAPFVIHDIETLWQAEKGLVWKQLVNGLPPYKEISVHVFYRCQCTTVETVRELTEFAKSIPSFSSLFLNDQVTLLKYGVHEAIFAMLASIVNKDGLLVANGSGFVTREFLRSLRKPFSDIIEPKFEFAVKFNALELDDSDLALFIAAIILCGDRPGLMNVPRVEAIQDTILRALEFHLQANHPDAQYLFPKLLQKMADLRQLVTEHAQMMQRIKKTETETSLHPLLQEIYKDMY
Chain of Glucocorticoid receptor (Homo sapiens) (P04150 whole entry, looked up): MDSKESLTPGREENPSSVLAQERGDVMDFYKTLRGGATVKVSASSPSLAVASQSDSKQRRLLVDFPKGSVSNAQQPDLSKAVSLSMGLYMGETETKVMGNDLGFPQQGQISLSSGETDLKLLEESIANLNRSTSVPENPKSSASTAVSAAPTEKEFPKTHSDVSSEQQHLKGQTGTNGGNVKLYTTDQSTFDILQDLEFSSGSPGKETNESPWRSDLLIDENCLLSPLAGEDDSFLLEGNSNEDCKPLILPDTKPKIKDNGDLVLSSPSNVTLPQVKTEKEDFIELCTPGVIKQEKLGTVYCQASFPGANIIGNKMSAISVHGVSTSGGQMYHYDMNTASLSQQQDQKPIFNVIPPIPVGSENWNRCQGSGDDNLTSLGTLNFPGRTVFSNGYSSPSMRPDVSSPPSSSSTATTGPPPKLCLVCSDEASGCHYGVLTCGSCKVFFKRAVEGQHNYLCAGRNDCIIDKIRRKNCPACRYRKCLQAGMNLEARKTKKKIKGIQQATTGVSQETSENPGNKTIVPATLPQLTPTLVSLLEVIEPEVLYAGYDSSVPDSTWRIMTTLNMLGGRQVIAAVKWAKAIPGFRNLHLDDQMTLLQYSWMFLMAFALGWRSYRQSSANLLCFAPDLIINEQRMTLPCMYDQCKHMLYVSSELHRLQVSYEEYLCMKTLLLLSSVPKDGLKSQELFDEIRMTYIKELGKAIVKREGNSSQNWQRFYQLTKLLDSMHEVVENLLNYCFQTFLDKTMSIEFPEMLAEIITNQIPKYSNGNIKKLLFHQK
Chain of Phospholipid hydroperoxide glutathione peroxidase GPX4 (Homo sapiens) (P36969 whole entry, looked up): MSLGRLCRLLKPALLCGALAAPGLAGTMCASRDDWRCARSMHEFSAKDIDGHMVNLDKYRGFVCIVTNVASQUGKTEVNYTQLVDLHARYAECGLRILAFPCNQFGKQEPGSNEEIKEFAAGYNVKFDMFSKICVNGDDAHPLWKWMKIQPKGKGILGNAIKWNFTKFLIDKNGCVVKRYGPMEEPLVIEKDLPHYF
Chain of Luciferin 4-monooxygenase (Photinus pyralis) (P08659 whole entry, looked up): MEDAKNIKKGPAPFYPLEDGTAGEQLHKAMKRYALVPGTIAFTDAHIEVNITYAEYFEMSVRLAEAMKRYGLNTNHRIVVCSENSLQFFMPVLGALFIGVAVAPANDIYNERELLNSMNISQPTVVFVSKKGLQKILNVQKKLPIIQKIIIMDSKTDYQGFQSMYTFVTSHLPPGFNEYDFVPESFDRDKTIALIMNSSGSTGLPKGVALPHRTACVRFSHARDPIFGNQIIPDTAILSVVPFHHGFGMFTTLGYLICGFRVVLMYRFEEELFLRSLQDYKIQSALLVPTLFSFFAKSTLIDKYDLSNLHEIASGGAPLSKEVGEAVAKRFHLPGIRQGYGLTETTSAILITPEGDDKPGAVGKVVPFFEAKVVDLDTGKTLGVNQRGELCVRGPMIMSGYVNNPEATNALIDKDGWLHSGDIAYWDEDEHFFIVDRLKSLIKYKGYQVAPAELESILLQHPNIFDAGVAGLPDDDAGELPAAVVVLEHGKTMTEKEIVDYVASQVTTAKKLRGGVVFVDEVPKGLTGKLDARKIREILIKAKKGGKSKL

C[C@H]1O[C@]2(CS1)CN1CCC2CC1
inactive: Potency [1]

CN1CC[C@H](CN2c3ccccc3Sc3ccccc32)C1
inactive: Potency [2] | Potency [1]

Cc1ccc([N+](=O)[O-])c(C)c1
inactive: Potency [3] | Potency [4] | outcome [5] | Potency [6] | Potency [8] | outcome [9] | outcome [10] | Potency [11] | Potency [12] | Potency [13]
-27.9% and -14.4%: max response [7]

Clc1cc(Cl)c(Cl)cc1Cl
inactive: activity change, negative = cytotoxicity [14] 2.22% | outcome [15] | Potency [4] | Potency [6] | Potency [8] | outcome [9] | Potency [11] | Potency [13] | Potency [16]
10.3% and -6.5%: max response [7]

CCc1cc2c(cc1CC)CC(NC[C@H](O)c1ccc(O)c3[nH]c(=O)ccc13)C2
active: Potency [1] 10 µM

COC(=O)N[C@H](C(=O)N1CCC[C@H]1c1ncc(-c2ccc3c(c2)O[C@@H](c2ccccc2)n2c-3cc3cc(-c4cnc([C@@H]5CCCN5C(=O)[C@@H](NC(=O)OC)C(C)C)[nH]4)ccc32)[nH]1)C(C)C
active: Potency [1] 6.31 µM

Cn1nnnc1SCC1=C(C(=O)O)N2C(=O)[C@H](NC(=O)C(O)c3ccccc3)C2SC1 (stereo partly specified)
active: Potency [1] 8.91 µM

Clc1cc(Cl)c(Cl)c(Cl)c1Cl
inactive: outcome [17] | Potency [18] | Potency [4] | Potency [6] | outcome [10] | Potency [11] | Potency [12] | Potency [13]

CN(C)CCCCCCN(C)C
53.3%: max response [7]
inactive: activity change, negative = cytotoxicity [14] 1.64% | outcome [17] | Potency [18] | outcome [5] | Potency [6] | Potency [8] | outcome [10] | Potency [2] | Potency [11] | Potency [16] | activity, negative = inhibition ([19]; parasite line A) 13.6% | activity, negative = inhibition ([19]; parasite line B) -6.83%

CC(C)=CCCC(C)CCO (stereo unspecified)
inactive: outcome [17] | outcome [15] | Potency [18] | Potency [4] | Potency [6] | Potency [8] | outcome [9] | Potency [11] | Potency [13] | Potency [16]
6.53% and 29.8%: max response [7]

COCC(=O)O
inactive: outcome [15] | Potency [4] | Potency [6] | Potency [8] | outcome [9] | outcome [10] | Potency [11] | Potency [13]
5.18% and 13.7%: max response [7]

CCO[Si](CCCN)(OCC)OCC
inactive: outcome [17] | outcome [15] | Potency [18] | Potency [4] | outcome [5] | Potency [6] | Potency [8] | outcome [9] | outcome [10] | Potency [11] | Potency [13] | Potency [16]
6.45% and -7.95%: max response [7]

O=C(O)CCCCCCCCC(=O)O
1.66%: max response [7]
inactive: outcome [5] | Potency [8] | outcome [9] | outcome [10] | Potency [11]

CCCCCCCCO
inactive: outcome [17] | outcome [15] | Potency [4] | Potency [6] | Potency [8] | outcome [9] | outcome [10] | Potency [11] | Potency [13] | Potency [16]
-13.8% and 47.8%: max response [7]

CCC(O)OC(O)CC (stereo unspecified)
inactive: activity change, negative = cytotoxicity [14] 5.7% and 11.3% | Potency [4] | Potency [6] | outcome [9] | outcome [10] | Potency [12]

c1ccc2c(c1)c1cccc3ccc4cccc2c4c31
inactive: outcome [15] | Potency [18] | Potency [4] | outcome [5] | Potency [6] | Potency [8] | outcome [10] | Potency [13] | Potency [16]
25.2% and 42.4%: max response [7]

CCCCCCCCOC(=O)c1cc(O)c(O)c(O)c1
-19.5%: max response [7]
inactive: Potency [4] | Potency [8] | outcome [9] | outcome [10] | Potency [11]

Cc1cccc([N+](=O)[O-])c1C
inactive: outcome [17] | outcome [15] | Potency [4] | Potency [8] | outcome [9] | outcome [10] | Potency [11] | Potency [12]
-14.5% and -6.43%: max response [7]

Cc1c(N=C=O)cccc1N=C=O
inactive: Potency [3] | Potency [4] | Potency [6] | outcome [9] | outcome [10] | Potency [11] | Potency [13]

COC(=O)c1ccc(C)cc1
-3.36% and -19.7%: max response [7]
inactive: Potency [3] | outcome [5] | Potency [6] | Potency [8] | outcome [10] | Potency [11] | Potency [13] | Potency [16]

C=CCOC(=O)c1ccccc1C(=O)OCC=C
inactive: activity change, negative = cytotoxicity [14] -8.09% | Potency [3] | Potency [4] | outcome [5] | outcome [9] | Potency [13]

From PubChem BioAssay (NCATS)
